Test results taken from PubChem BioAssay AID1490 (National Center for Advancing Translational Sciences (NCATS), 2009).
Values joined by “and” are separate entries in the source; they are usually repeats but may differ in a detail not shown here. Equal values may be shown once. In all, about 310,000 compounds went through this assay and about 11,000 (3.5%) were called active. Inconclusive results (about 4%) are left out. The list comes from a sample in which actives are over-represented; it also holds similar structures and randomly drawn compounds. Unmarked numbers belong to inactive results. The call rests on the fitted dose curve; in most records, active means well fitted inhibition curve with a large enough effect; inconclusive means small, poorly fitted or top-dose-only effect, or another doubt; inactive means no such curve, though single readings can be large or run the other way.

biological target: 4'-phosphopantetheinyl transferase ffp (Bacillus subtilis) (UniProt Q9F4F7); assay: qHTS Assay for Inhibitors of Bacillus subtilis Sfp phosphopantetheinyl transferase (PPTase); conditions: Biochemical Sfp PPTase activity;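 further: the enzyme is Sfp with the accession as filed and its product quenches rhodamine fluorescence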;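 on largest response in the series, negative = inhibition: 0% = enzyme reaction without inhibitor and -100% = no enzyme wells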
Source text: Assay Submitter: Michael Burkart, University of California, San Diego
Screening Center PI: Austin, C.P.
Screening Center: NIH Chemical Genomics Center [NCGC]
The covalent attachment of a phosphopantetheinyl (4'-PP) arm to a variety of synthases and other proteins is a key posttranslational protein modification. The 4'-PP is installed on the proteins post-translationally from coenzyme A (CoA) on a conserved serine residue by action of phosphopantetheinyl transferase (PPTase) enzymes. Phosphopantetheinylation is essential for synthase activity, and removal of the PPTase gene precludes natural product synthesis in microorganisms, or in the case of fatty acid biosynthesis, renders the organism unviable. PPTase enzymes belong to a distinct structural superfamily. Within bacteria, these enzymes are grouped into two classes based upon primary structure, the AcpS-Type and Sfp-Type PPTases.
Sfp-type PPTases, corresponding to an activator of surfactin production in Bacillus subtilis, are responsible for modifying type I polyketide and nonribosomal peptide synthases of prokaryotes. Sfp-type PPTases are responsible for the activation of a variety of pathogen-associated virulence factors. Among these compounds are toxins such as mycolactone from Mycobacterium ulcerans, siderophores such as vibriobactin from Vibrio cholerae or mycobactin from Mycobacterium tuberculosis, as well as the mycolic acids which form the waxy cell wall of Mycobacteria. The biosyntheses of these natural products are considered attractive targets for drug design.
In search of small molecule Sfp-PPTase inhibitors, a fluorescence quenching assay was developed for detection of Bacillus subtilis Sfp-PPTase enzymatic activity in a miniaturized high-throughput format. The consensus ybbr acceptor peptide […] was N-terminally labeled with Black Hole Quencher-2 (BHQ-2) and used in combination with rhodamine-labeled coenzyme A as a co-substrate.
Inhibition of Sfp-PPTase was detected by recording the fluorescence intensity change over a 30-minute reaction period at a 525 nm excitation and 598 nm emission. Reagents were supplied by Michael Burkart and Timothy Foley, University of California at San Diego.
This BioAssay deposition is for validation of the developed Sfp-PPtase assay.
Assay Buffer: 50 mM Hepes-Na pH 7.6, 10 mM MgCl2, 0.01% Nonidet P-40, and 0.01% BSA.
3 uL of Sfp-PPTase enzyme (final concentration 15 nM) and 1 uL of substrate mixture (final concentration for rhodamine-CoA and BHQ-2-YbbR 5 uM and 12.5 uM, respectively) dispensed in columns 1, 2, 5 - 48. Columns 1 and 2 used to generate neutral control (uninhibited reaction)
Three uL of reagents, consisting of buffer (in columns 3 and 4 as negative control) and Sfp-PPTase (in columns 1, 2, 5 - 48) were dispensed into 1,536-well Greiner black solid bottom plate. Compounds (23 nL) were transferred via Kalypsys pintool equipped with 1,536-pin array. The plate was incubated for 15 min at room temperature, followed by the addition of 1 uL substrate to start the reaction. The plate was then centrifuged at 1000 rpm for 15 seconds, and the fluorescence intensity recorded on a ViewLux High-throughput CCD imager (Perkin-Elmer) using standard BODIPY optics (525 nm excitation and 598 nm emission). The plate was then incubated for 30 minutes, and a second read on the ViewLux was performed. The fluorescence intensity difference over the 30-minute period was used to calculate the respective reaction rate for each well.
Potency means the concentration at half of the fitted maximal effect.

Compound	largest response in the series, negative = inhibition	Potency
O=C(NCCc1ccccc1Cl)C1CCC(=O)N(CCCc2ccccc2)C1 (stereo not drawn)	-2.68%	–
CC(=O)c1c(C)[nH]c(C(=O)Nc2cc(S(=O)(=O)N(C)C)ccc2C)c1C	–	79.4 µM (active)
CCCCC[C@H](O)/C=C/[C@@H]1[C@@H](CC(=O)CCC(=O)O)[C@@H](O)C[C@H]1O	-8.37%	–
CC1Cc2cc(/C(O)=C3\C(=O)C(=O)N(Cc4cccnc4)C3c3ccccc3F)ccc2O1 (stereo not drawn)	11.3%	–
CCN(CC)CCCNC(=O)COc1ccc2oc3c(c2c1)CCCC3	3.63%	–
CN1C(=O)C(CC(=O)Nc2ccccc2)S/C1=N/c1nccs1 (stereo not drawn)	15.1%	–
Cn1cnc2c1c(=O)n(Cc1ccccc1C#N)c(=O)n2C	4.28%	–
COC(=O)c1sc(N2CCN(Cc3ccccc3)CC2)nc1N	-0.821%	–
CC(C)C(C)NC(=O)COc1nc2ccccc2nc1N(C)C1CCCCC1 (stereo not drawn)	-0.152%	–
O=[N+]([O-])c1c(NCCO)cc(Sc2nc3ccccc3s2)c2nonc12	–	6.31 µM (active)
Cc1ccc(-c2nn(-c3ccccc3)cc2/C=C/C(=O)Nc2cccc(S(N)(=O)=O)c2)cc1	12.2%	–
Cc1cccn2c(=O)c(C=O)c(Nc3ccc(S(N)(=O)=O)cc3)nc12	12.7%	–
O=C(C1CC(=O)N(c2ccc(Br)cc2)C1)N1CCCC1 (stereo not drawn)	5.88%	–
CCc1cccc(C)c1N1C(=O)CN(Cc2ccccc2)C1=S	13.8%	–
COc1c(O)ccc2c1CN1CCc3cc4c(cc3C1C2)OCO4 (stereo not drawn)	–	35.5 µM (active)
O=C(CCc1nnc(Cc2ccc3c(c2)OCO3)o1)NCCc1ccccc1Cl	-0.572%	–
Oc1ccc(Br)cc1/C=N/Nc1ccccn1	5.24%	–
S=C(c1ccccc1)N1CCCC1	9.23%	–
NC(=O)CSc1nnc(NC(=O)c2ccc(Br)o2)s1	4.59%	–
COc1cccc(C2CC(c3cccs3)=NN2C(=O)CSC2=NCCS2)c1OC (stereo not drawn)	-16%	–
NS(=O)(=O)c1ccc(CCNC(=O)Nc2ccc(Cl)cc2)cc1	7.27%	–
COCCCNC(=S)NC(=O)c1ccccc1	8.58%	–
N#C/C(=C\c1ccc(O)c(O)c1)C(N)=O	–	79.4 µM (active) and 56.2 µM (active)
CC1CN(CCCOc2ccccc2-c2ccccc2)CC(C)O1 (stereo not drawn)	–	56.2 µM (active)

Compound	largest response in the series, negative = inhibition	Potency
COCOc1cc(OC)ccc1C(=O)/C=C/c1ccc([N+](=O)[O-])cc1	0.0276%	–
COc1cccc(-c2coc3cc4oc(=O)c(CC(=O)O)c(C)c4cc23)c1	3.72%	–
O=C(N/N=C\C1CC=CCC1)c1ccc(Br)o1 (stereo not drawn)	5.57%	–
CCCCN(C)CCCNC(=O)c1cc(-c2cccs2)nc2ccccc12	-6.84%	–
CCN(CC)/[N+]([O-])=N/Oc1cc(O/[N+]([O-])=N/N2CCCC2CO)c([N+](=O)[O-])cc1[N+](=O)[O-] (stereo not drawn)	-6.67%	–
CCOC(=O)c1sc(=S)n2c1[nH]c(=O)c1ccc(C(=O)OC)cc12	–	15.8 µM (active)
C=CCOc1ccc(/C=C/C(=O)OCC(=O)NC2CCCCCC2)cc1	16.7%	–
CC1CCCC(C)N1C(=O)CSc1nnnn1C1CCCC1 (stereo not drawn)	18.7%	–
Cc1ccc(NC(=O)CSc2nnc(CNC(=O)c3ccccc3F)o2)cc1Cl	12.4%	–
Cc1ccccc1NC(=O)c1cc(S(=O)(=O)Nc2cccc(C(=O)O)c2)ccc1Cl	17.9%	–
CCOC(=O)N1CC=C2C(C#N)=C(N)C(C#N)(C#N)[C@H](c3cccs3)[C@H]2C1	-5.72%	–
C/C(=N\Nc1nc2ccccc2[nH]1)c1cccs1	-4.19%	–
Cc1cc(C)cc(Oc2c(C(F)(F)F)oc3cc(OCC(=O)O)ccc3c2=O)c1	5.59%	–
Cc1ccc(NC(=O)[C@H](Cc2ccccc2)NC(=O)C2CCNCC2)cc1	1.09%	–
O=C(NC(=S)Nc1ccc2oc(=O)ccc2c1)c1ccc(-c2cccc(Cl)c2Cl)o1	–	79.4 µM (active)
O=C1C(=O)N(CCCO)C(c2ccccc2)/C1=C(\O)c1ccc(Br)cc1 (stereo not drawn)	6.17%	–
Cc1ccc(NS(=O)(=O)c2ccc(N/N=C/c3ccccc3OCC(=O)O)c([N+](=O)[O-])c2)c(C)c1	–	79.4 µM (active)
O=C(CN1CCN(Cc2ccccc2)CC1)Nc1ccc(F)c(F)c1	–	56.2 µM (active)
CCOC(=O)C1CN(S(=O)(=O)c2ccc(OC)cc2)c2cc(Cl)ccc2O1 (stereo not drawn)	3.4%	–
O=C(c1cc(COc2cccc(C(F)(F)F)c2)on1)N1CCSCC1	-6.37%	–
Cc1cc(=O)n2nc(N3CCCC(C(=O)NCc4cccc(Cl)c4)C3)sc2n1 (stereo not drawn)	8.1%	–
C=CCOc1cccc(CNCc2cccnc2)c1	-13.5%	–
Clc1ccccc1-c1cc(NCCN2CCOCC2)ncn1	–	79.4 µM (active)
OCCN1CCN(c2nnc(-c3ccccc3)c3ccccc23)CC1	21.7%	–
